Columns and labels:
Assay in all cases: log2 ratio of Biotin-Ahx-Ub-VS probe labelling (fragment/DMSO); higher = less target engagement (more negative = stronger competition), active = hit call of the paper (q ≤ 0.05, log2 ratio ≤ -1)
Details in all cases: compound concentration: 200 uM; treatment time: 3 h
[1] = target: T1, USP42 (UniProt Q9H9J4)
T1 sequence (whole entry): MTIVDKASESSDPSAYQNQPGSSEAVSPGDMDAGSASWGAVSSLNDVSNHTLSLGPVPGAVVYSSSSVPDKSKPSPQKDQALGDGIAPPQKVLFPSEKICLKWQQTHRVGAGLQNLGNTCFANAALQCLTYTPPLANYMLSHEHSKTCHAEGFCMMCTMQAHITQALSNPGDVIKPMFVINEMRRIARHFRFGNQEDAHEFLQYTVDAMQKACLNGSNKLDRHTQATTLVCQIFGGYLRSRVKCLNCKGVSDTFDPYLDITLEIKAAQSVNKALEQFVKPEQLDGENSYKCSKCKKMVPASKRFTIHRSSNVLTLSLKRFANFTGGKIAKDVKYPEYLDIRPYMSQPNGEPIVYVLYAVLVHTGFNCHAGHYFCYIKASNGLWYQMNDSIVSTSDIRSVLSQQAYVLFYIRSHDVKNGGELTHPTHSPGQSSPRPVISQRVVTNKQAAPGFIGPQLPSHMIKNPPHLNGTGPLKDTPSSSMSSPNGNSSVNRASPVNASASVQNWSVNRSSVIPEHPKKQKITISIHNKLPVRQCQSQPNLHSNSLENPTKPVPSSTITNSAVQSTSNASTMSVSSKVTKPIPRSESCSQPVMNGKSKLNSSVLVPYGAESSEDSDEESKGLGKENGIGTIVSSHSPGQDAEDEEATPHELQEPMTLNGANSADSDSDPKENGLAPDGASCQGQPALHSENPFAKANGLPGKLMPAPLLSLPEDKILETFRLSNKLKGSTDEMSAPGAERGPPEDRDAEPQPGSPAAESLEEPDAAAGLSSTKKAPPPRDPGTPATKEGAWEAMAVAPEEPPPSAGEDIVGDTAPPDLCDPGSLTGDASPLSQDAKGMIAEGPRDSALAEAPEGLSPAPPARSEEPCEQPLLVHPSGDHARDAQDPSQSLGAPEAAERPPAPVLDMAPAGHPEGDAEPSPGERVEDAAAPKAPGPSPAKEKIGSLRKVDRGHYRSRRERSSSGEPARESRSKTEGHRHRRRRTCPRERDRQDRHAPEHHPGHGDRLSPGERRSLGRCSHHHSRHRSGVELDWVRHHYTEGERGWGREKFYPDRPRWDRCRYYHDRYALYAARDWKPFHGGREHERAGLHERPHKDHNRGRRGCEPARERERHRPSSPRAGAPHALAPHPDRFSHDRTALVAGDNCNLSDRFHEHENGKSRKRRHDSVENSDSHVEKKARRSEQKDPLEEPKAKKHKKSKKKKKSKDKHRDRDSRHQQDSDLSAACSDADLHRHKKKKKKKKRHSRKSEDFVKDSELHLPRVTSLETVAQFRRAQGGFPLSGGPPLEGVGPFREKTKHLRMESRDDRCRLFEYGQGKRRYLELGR
Outline: (§1)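 Triplicate samples of HEK293T lysate, 495 µg each, received fragment at 200 µM or vehicle for 3 h, followed by Biotin-Ahx-Ub-VS (0.5 µM final) for 1 h. After NeutrAvidin enrichment of labelled DUBs and LysC/trypsin digestion, peptides were run by diaPASEF LC-MS/MS. The values are average log2 fragment/vehicle ratios from global-median-normalised Spectronaut label-free quantities, tested by unpaired t-test on proteins having ≥2 unique peptides.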

[2] = target: USP46 (UniProt P62068)
Outline: as §1

[3] = target: T2, USP47 (UniProt Q96K76)
T2 sequence (whole entry): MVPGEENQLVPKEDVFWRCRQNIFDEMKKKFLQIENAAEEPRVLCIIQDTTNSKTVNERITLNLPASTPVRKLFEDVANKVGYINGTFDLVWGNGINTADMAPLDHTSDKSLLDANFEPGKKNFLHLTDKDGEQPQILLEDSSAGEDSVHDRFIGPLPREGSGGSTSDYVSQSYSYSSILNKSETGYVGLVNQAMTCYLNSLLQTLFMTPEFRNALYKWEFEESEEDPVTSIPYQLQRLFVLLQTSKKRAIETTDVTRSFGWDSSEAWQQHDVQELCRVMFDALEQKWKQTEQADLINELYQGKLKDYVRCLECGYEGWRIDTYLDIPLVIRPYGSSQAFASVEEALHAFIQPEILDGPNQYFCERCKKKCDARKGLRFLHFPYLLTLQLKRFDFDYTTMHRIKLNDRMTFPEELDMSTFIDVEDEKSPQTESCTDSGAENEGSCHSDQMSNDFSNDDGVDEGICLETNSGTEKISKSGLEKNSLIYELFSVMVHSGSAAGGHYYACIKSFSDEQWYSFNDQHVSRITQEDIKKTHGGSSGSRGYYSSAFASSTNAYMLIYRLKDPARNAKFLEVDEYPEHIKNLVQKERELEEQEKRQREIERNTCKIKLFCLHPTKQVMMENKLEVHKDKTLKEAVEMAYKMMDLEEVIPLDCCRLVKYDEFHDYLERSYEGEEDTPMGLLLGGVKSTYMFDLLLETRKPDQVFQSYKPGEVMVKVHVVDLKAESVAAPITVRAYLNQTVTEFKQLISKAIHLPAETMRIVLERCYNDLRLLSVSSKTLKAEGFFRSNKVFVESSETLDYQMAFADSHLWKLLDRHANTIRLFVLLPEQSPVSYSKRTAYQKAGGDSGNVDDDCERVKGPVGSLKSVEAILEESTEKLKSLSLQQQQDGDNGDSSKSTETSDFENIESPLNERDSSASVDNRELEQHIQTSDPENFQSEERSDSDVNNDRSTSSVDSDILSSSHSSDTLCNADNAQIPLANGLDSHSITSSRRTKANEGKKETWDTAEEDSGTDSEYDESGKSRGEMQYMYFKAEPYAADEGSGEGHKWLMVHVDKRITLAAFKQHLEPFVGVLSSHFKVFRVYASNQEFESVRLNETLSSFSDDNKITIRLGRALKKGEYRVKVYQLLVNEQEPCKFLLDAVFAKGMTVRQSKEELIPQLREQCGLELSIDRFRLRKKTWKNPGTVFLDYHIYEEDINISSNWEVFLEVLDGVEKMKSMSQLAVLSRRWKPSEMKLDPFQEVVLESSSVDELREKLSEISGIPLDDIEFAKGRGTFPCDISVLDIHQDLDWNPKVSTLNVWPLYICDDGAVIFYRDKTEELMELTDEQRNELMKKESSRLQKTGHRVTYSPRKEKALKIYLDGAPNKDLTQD
Outline: as §1

[4] = target: T3, USP48 (UniProt Q86UV5)
T3 sequence (whole entry): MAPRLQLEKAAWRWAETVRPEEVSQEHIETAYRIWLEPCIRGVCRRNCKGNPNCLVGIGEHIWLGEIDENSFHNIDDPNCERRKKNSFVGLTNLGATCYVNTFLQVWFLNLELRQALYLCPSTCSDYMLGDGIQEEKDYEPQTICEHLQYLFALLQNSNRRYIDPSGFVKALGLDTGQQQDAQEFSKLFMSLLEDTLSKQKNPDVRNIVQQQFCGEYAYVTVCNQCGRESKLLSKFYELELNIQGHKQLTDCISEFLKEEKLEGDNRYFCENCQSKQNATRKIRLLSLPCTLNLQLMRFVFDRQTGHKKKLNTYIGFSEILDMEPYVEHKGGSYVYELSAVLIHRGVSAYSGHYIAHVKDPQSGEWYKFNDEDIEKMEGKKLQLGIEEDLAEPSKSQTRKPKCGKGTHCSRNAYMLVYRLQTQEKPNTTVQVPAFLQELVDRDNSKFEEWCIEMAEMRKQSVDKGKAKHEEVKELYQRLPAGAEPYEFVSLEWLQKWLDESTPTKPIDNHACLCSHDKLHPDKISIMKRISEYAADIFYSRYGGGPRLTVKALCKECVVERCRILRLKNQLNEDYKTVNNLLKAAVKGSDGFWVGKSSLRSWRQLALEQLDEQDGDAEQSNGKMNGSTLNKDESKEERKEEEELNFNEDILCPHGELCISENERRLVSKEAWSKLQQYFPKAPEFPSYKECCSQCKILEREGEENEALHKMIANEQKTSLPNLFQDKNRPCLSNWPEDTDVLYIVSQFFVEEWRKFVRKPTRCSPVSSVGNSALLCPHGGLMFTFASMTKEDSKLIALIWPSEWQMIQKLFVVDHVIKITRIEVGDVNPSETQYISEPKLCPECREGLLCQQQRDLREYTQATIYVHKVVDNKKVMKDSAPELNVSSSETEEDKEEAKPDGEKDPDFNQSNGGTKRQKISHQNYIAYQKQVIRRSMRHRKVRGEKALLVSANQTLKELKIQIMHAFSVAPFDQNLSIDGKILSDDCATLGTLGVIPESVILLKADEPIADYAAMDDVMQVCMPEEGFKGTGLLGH
Outline: as §1

[5] = target: T4, USP5 (UniProt P45974)
T4 sequence (whole entry): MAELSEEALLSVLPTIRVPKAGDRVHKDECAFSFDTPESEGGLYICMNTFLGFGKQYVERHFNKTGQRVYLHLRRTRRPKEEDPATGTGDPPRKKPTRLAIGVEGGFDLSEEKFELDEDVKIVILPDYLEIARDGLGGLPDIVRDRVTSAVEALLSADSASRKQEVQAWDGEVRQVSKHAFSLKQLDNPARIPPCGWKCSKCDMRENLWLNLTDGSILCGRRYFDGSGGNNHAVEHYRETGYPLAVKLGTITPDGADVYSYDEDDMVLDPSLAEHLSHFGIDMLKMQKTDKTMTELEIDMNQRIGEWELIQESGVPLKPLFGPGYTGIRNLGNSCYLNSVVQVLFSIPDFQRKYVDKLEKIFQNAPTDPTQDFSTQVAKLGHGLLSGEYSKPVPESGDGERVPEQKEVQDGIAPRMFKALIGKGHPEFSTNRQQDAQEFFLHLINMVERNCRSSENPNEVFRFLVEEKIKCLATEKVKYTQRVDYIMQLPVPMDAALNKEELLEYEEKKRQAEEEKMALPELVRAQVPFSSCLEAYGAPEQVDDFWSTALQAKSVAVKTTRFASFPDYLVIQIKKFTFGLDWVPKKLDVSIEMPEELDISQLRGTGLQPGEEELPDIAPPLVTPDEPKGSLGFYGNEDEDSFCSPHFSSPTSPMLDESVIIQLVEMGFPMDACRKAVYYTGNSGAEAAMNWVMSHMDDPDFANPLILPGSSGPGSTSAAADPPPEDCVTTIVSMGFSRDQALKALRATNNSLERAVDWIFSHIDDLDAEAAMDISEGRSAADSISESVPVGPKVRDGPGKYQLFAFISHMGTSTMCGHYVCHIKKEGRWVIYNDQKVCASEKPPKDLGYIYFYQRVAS
Outline: as §1

[6] = target: USP54 (UniProt Q70EL1)
Outline: as §1

[7] = target: USP7 (UniProt Q93009)
Outline: as §1

[8] = target: T5, USP8 (UniProt P40818)
T5 sequence (whole entry): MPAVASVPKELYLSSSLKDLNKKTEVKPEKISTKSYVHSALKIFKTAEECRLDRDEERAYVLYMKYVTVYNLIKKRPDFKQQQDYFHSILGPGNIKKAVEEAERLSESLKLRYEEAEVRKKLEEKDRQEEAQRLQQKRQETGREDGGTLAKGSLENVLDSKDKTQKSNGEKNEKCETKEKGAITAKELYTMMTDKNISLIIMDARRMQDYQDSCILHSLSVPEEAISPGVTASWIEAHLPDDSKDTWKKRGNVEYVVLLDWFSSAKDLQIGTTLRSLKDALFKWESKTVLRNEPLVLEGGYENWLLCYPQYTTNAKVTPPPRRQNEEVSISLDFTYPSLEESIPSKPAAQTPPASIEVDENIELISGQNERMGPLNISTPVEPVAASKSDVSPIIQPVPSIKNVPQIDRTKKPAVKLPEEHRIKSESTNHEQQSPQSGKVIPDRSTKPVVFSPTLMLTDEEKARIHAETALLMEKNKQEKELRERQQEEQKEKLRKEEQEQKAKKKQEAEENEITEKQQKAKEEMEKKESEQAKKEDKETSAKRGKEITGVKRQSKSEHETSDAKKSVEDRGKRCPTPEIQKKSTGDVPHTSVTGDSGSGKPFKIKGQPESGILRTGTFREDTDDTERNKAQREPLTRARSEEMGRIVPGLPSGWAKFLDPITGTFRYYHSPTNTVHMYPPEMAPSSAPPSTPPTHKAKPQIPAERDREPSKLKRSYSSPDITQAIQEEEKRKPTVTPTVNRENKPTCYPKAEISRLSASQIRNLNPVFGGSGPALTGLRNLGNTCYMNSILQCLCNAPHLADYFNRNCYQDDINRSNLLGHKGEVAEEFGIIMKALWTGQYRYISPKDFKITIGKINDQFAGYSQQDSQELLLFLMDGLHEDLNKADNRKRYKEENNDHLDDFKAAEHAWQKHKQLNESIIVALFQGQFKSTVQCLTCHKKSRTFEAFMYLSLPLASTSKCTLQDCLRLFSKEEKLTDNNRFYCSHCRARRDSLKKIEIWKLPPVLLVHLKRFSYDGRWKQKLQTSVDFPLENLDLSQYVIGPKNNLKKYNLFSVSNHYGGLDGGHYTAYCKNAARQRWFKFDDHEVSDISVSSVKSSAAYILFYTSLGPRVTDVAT
Outline: as §1

[9] = target: USP9X (UniProt Q93008)
Outline: as §1

[10] = target: UniProt O00487
Outline: as §1

Measured: log2 ratio of Biotin-Ahx-Ub-VS probe labelling

Chain of USP54 (Q70EL1 whole entry): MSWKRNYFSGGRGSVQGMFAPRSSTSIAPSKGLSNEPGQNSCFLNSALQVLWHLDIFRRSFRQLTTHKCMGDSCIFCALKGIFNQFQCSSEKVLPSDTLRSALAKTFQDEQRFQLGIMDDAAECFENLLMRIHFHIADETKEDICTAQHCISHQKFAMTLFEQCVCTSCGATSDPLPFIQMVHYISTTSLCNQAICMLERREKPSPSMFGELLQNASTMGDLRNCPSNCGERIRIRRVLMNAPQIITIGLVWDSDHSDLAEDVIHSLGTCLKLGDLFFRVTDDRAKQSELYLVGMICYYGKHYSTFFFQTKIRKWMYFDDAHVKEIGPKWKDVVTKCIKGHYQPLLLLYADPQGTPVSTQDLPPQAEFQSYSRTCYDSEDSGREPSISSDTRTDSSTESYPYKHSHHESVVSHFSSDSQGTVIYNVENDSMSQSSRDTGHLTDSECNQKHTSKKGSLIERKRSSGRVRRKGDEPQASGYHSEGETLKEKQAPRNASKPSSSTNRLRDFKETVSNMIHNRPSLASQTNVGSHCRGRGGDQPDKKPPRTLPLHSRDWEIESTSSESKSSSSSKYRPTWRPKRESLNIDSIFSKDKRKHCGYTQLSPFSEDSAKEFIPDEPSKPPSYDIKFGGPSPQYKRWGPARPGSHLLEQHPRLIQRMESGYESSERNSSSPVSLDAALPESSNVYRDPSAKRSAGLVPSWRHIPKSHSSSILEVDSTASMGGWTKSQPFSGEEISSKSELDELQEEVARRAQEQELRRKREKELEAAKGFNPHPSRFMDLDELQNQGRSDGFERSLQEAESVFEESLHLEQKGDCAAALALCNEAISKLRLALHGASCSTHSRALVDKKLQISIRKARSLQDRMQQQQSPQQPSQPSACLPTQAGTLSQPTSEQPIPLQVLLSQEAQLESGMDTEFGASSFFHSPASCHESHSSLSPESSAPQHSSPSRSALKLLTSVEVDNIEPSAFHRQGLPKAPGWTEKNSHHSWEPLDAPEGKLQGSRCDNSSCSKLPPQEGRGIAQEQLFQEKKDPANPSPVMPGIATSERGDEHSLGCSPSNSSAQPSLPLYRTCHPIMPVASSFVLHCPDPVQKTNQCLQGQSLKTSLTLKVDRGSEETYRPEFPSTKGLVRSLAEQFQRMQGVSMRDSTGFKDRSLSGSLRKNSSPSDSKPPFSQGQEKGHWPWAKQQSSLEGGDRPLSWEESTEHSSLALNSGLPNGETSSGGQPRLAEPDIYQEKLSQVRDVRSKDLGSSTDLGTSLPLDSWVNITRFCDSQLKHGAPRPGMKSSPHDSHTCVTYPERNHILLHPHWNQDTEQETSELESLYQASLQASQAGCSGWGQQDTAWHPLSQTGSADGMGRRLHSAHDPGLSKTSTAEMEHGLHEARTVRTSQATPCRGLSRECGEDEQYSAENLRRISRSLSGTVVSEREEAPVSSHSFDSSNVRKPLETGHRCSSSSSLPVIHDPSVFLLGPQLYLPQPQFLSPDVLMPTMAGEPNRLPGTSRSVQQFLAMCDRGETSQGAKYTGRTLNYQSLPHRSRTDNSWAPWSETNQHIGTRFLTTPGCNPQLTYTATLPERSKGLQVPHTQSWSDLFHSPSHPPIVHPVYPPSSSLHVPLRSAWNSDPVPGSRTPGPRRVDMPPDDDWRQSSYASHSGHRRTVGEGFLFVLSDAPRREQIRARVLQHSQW
Chain of UniProt O00487 (O00487 whole entry): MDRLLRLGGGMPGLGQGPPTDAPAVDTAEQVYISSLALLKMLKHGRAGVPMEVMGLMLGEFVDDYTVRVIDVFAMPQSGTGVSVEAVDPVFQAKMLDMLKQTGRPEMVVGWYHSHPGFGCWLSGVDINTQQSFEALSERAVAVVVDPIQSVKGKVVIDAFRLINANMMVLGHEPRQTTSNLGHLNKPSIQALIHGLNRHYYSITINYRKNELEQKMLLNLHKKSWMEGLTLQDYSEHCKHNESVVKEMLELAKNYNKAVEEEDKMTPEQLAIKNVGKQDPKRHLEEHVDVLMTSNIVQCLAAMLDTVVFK
Chain of USP9X (Q93008 whole entry): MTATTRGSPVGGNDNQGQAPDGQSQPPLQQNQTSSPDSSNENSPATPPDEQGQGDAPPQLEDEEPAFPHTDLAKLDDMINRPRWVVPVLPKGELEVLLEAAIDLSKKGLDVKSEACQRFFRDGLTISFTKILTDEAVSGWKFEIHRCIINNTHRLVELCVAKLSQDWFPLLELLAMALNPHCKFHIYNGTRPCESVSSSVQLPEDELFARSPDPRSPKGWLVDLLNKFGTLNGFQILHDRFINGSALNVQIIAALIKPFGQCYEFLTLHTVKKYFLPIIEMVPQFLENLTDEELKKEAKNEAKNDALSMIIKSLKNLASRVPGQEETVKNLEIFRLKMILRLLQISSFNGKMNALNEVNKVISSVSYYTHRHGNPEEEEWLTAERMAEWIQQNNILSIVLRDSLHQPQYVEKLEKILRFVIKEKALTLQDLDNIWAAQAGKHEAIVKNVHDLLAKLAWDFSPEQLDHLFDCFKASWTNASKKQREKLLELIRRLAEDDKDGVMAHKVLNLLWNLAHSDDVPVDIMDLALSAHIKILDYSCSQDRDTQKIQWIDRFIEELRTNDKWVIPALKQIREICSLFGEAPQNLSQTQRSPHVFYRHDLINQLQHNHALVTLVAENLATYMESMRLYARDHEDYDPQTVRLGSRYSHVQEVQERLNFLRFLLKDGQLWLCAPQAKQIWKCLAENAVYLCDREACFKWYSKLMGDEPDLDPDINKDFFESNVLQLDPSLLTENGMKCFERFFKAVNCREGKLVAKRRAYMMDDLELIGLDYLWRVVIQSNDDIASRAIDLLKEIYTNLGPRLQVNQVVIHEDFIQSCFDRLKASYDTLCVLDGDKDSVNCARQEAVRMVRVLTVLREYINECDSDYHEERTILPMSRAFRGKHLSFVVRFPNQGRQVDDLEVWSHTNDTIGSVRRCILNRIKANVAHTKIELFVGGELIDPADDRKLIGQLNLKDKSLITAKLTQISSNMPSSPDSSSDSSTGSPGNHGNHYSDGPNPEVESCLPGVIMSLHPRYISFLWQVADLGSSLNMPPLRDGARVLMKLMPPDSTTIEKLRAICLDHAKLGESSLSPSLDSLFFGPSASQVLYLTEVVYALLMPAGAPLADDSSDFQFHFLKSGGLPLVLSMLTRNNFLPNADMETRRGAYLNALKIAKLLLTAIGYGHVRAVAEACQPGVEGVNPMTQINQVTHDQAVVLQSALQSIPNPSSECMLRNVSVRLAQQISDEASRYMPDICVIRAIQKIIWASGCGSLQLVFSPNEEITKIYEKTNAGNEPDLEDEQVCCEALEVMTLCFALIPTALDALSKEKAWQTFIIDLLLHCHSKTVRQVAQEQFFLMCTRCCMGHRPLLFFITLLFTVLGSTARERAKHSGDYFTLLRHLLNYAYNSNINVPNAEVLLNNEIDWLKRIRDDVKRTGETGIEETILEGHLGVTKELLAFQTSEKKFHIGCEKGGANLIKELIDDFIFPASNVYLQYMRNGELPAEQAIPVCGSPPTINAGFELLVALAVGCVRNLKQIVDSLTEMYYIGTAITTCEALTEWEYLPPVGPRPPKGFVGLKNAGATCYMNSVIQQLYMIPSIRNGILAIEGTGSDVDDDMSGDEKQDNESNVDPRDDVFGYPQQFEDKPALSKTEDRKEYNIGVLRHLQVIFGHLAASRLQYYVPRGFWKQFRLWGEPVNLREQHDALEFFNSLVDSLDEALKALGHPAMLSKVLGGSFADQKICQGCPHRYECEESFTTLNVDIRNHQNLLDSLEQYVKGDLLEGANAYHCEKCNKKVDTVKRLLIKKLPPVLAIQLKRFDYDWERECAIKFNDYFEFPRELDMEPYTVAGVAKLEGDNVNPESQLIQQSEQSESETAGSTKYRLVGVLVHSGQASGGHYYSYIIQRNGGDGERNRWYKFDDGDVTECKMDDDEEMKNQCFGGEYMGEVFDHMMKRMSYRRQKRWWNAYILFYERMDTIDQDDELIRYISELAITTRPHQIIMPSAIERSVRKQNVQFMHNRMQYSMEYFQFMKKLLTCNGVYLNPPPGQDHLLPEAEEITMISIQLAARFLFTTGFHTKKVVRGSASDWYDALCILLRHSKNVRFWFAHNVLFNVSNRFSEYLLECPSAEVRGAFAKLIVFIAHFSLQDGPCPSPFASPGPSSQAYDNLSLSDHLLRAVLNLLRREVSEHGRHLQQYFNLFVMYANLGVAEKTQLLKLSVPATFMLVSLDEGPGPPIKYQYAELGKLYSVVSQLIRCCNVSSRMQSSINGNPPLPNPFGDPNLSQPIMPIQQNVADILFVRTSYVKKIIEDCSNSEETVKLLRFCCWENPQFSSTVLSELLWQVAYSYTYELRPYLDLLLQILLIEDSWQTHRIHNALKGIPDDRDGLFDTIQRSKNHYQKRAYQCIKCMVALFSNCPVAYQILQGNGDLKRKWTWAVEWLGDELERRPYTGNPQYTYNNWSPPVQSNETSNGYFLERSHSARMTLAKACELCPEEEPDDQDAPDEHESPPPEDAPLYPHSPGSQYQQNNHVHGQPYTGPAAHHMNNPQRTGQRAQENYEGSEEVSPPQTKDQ
Chain of USP46 (P62068 whole entry): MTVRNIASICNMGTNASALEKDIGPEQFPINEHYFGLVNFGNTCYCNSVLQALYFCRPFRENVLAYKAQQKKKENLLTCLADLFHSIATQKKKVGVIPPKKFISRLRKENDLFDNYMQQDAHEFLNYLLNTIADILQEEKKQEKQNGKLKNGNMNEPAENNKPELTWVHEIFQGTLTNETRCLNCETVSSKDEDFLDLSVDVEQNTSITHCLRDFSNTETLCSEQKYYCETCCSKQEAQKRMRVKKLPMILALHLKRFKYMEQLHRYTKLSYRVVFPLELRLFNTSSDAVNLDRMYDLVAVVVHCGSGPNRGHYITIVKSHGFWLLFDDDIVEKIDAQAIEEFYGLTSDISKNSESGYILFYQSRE

O=C(CCl)N1CCOC2(CCC2)CC1
inactive: [1] -0.307 | [2] 0.0174 | [3] -0.785 | [4] -0.374 | [5] 0.235 | [6] -0.505 | [7] -0.145 | [8] -0.275 | [9] -0.0935 | [10] 0.0511

Reference: the supplement of paper PMC11732987, “Enantioselective OTUD7B fragment discovery through chemoproteomics screening and high-throughput optimisation” (Communications Chemistry, 2025)
